Experimental findings from PubChem BioAssay (NCATS) are described below.

Molecules are shown by their SMILES. Records with an inconclusive call do not appear. The source holds several records for some structures; these can differ, active in one and inactive in another. Calls of active or inactive are those of the source. Calls come from the whole dose curve; as a rule, active = well fitted curve in the direction sought with a large enough effect; inconclusive = small, poorly fitted or top-dose-only effect, or another doubt; inactive = no such curve, though single readings can be large; an effect the other way counts as inactive or inconclusive.

One test has as its system MKL-2. In words: qHTS assay to identify novel small-molecules to repurpose for Merkel cell carcinoma treatment (AID 1296009). Note: nearly all actives have a fitted effect of over 60% in size. The conditions noted are these: MCC and control cell lines, CellTiter-Glo viability, 72 h; series mostly up to 46 µM. In outline: (§1)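 Luminescence from CellTiter-Glo, read 10 min after addition at room temperature, reported viability following a 72 hr, 37 degree celsius treatment with NPC or MIPE compounds in titration; values normalized to plate controls.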
On the technique in general: Quantitative high-throughput screening tests each substance at several concentrations.

For another test, the system named is UISO. The test is described as above. Conditions: MCC and control cell lines, CellTiter-Glo viability, 72 h; series mostly up to 46 µM. The method in brief: as §1
The next test relates to WaGa. The description is as above. The conditions noted are these: MCC and control cell lines, CellTiter-Glo viability, 72 h; series mostly up to 46 µM. The method in brief:
as §1

Another test concerns HeLa. In words: Primary qHTS to identify gynecologic anti-cancer compounds using libraries of approved drugs and bioactive compounds (AID 1345084). Note: nearly all actives have a fitted effect of over 55% in size. Conditions: Gynecologic cancer cell panel viability, ATPlite luminescence, 48 h; series mostly up to 57.5 µM. In outline:
(§2)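 Five-concentration response, 48 h; readout is ATP-driven luciferase luminescence.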

For another test, the system named is CAOV3. The description is as above. Conditions: Gynecologic cancer cell panel viability, ATPlite luminescence, 48 h; series mostly up to 57.5 µM. In outline:
as §2
Background: In ATP-based viability assays light output follows the ATP content of the culture.

The test system of another test is CASKI. The description is as above. The conditions noted are these: Gynecologic cancer cell panel viability, ATPlite luminescence, 48 h; series mostly up to 57.5 µM. In outline: as §2
In another test the test system is Es-2. The test is described as above. Conditions: Gynecologic cancer cell panel viability, ATPlite luminescence, 48 h; series mostly up to 57.5 µM. In outline: as §2
For the next test, the system named is Hek293T. The description is as above. Conditions: Gynecologic cancer cell panel viability, ATPlite luminescence, 48 h, control line for the selectivity index; series mostly up to 57.5 µM. The method in brief:
as §2

The test system of a further test is C33A. Described as above. The conditions noted are these: Gynecologic cancer cell panel viability, ATPlite luminescence, 48 h; series mostly up to 57.5 µM. In outline: as §2
Potency is the fitted concentration of half-maximal effect.

For the compound `CCCCC(CC)CN=C(N)NC(N)=NCCCCCCN=C(N)NC(N)=NCC(CC)CCCC` (stereo unspecified), the Potency in the test with MKL-2 was 1.88 µM (active); with UISO, 1.88 µM (active); in the test with WaGa, 2.66 µM (active); in the test on HeLa, 17.8 µM (active).

For the compound `CO/N=C1\CN(c2nc3c(cc2F)c(=O)c(C(=O)O)cn3C2CC2)CC1CN` (stereo unspecified), the Potency entry with MKL-2, in the test with UISO, with WaGa, in the test with CAOV3, with CASKI and with Es-2 was “inactive” throughout. Also, the Potency entry in the test with HeLa and in the test on Hek293T was “inactive” each time.

`Oc1c(I)cc(Cl)c2cccnc12`: the Potency is 7.5 µM (active) in the test on MKL-2, 16.8 µM (active) with UISO and 23.7 µM (active) with WaGa. Besides, the Potency result in the test with CAOV3, in the test with CASKI and in the test on HeLa was “inactive” throughout.

Take `O=C(CCN1CCC(c2ccccc2)C1)c1ccc2c(c1)OCCO2` (stereo unspecified): the Potency with MKL-2 is 0.841 µM (active); in the test on WaGa it was 2.99 µM (active). Also, the Potency result in the test on C33A, in the test with CAOV3, in the test with CASKI, with Es-2, with HeLa and in the test on Hek293T was “inactive” in each case.

On to `CC(=O)N/N=C/c1ccc([N+](=O)[O-])o1`, for which the Potency is 6.68 µM (active) in the test on MKL-2 and 23.7 µM (active) in the test on WaGa. The Potency result in the test on C33A, with CAOV3, in the test on CASKI, in the test with Es-2, with HeLa and in the test with Hek293T was “inactive” throughout.

Turning to `O=c1c(-c2ccccc2)c1-c1ccccc1`, the results for the Potency in the test on MKL-2, in the test with UISO and with WaGa were 13.3 µM (active), 26.6 µM (active) and 18.8 µM (active), respectively. In addition, the Potency entry in the test on HeLa is “inactive”.

Consider `C/C=C(/C(=C/C)c1ccc(O)cc1)c1ccc(O)cc1`, for which the Potency result in the test on MKL-2, in the test on UISO, with C33A, with CASKI, in the test on Es-2 and in the test with HeLa was “inactive” each time. In addition, the Potency result with Hek293T is “inactive”.

With `CN1CCCC(CC2c3ccccc3Sc3ccccc32)C1` (stereo unspecified), the Potency in the test with MKL-2 and in the test with UISO was 23.7 µM (active) throughout. The Potency result in the test with CASKI, in the test with Es-2, in the test with HeLa and in the test with Hek293T was “inactive” throughout.

With `COc1cc(C=C2CCC/C(=C\c3ccc(O)c(OC)c3)C2=O)ccc1O`, the values for the Potency in the test on MKL-2, with UISO and in the test with WaGa were 2.99 µM (active), 21.1 µM (active) and 5.31 µM (active), respectively. The Potency result in the test with Es-2 and with Hek293T was “inactive” throughout.

Turning to `Oc1ccc(O)cc1`, the Potency was 4.73 µM (active) in the test on MKL-2 and 1.88 µM (active) with WaGa. For the same compound, the Potency result in the test with C33A, in the test on CAOV3, in the test on CASKI, in the test on Es-2, in the test on HeLa and with Hek293T was “inactive” each time.

For `C[n+]1c2cc(N)ccc2cc2ccc(N)cc21` (tested in a mixture with another compound), the Potency is 0.75 µM (active) in the test with MKL-2; 2.99 µM (active) in the test with UISO; 1.5 µM (active) in the test with WaGa; 15.8 µM (active) in the test with Es-2; 8.91 µM (active) in the test on HeLa; 10 µM (active) in the test with Hek293T.

`CC(=O)Oc1ccc(C(c2ccc(OC(C)=O)cc2)c2ccccn2)cc1`: the Potency entry in the test on MKL-2, in the test with WaGa, in the test on C33A, in the test on CAOV3, with Es-2 and with Hek293T was “inactive” in each case.

In the case of `CCOc1ccc2nc3cc(N)ccc3c(N)c2c1`, the Potency in the test on MKL-2 is 2.99 µM (active); in the test on UISO it was 8.41 µM (active); with WaGa it was 2.11 µM (active). For the same compound, the Potency entry with Es-2 and in the test with HeLa was “inactive” each time.

As to `CC(C)=CCC1C(=O)N(c2ccccc2)N(c2ccccc2)C1=O`, the Potency with MKL-2 was 13.3 µM (active). Also, the Potency entry with C33A, in the test on CASKI, in the test on Es-2, with HeLa and in the test on Hek293T was “inactive” in each case.

Consider `CC(C)(C)CC(C)(C)c1ccc(OCCOCC[N+](C)(C)Cc2ccccc2)cc1`, for which the Potency is 0.944 µM (active) in the test on MKL-2; 8.41 µM (active) with UISO; 1.5 µM (active) in the test with WaGa; 25.1 µM (active) and inactive with CAOV3; 10 µM (active) in the test on CASKI. The Potency entry in the test on Es-2, with HeLa and in the test with Hek293T was “inactive” in each case.

Regarding `Cc1ccc(O)c2ncccc12`, the values for the Potency in the test with MKL-2 and with UISO were 8.41 µM (active) and 11.9 µM (active), respectively. In addition, the Potency result in the test on C33A, with CAOV3, in the test on CASKI, in the test on Es-2, with HeLa and in the test on Hek293T was “inactive” each time.

Consider `OC[C@H]1O[C@@H](n2cnc3c(=S)nc[nH]c32)[C@H](O)[C@@H]1O`, for which the Potency result in the test on MKL-2 and in the test on CAOV3 was “inactive” each time. Further, the Potency in the test with WaGa was 0.237 µM (active); with C33A, 7.94 µM (active); with CASKI, 2.24 µM (active); in the test on Es-2, 3.55 µM (active); in the test on HeLa it was 3.16 µM (active); with Hek293T, 10 µM (active).

For `CCOC(=O)c1cccc(N)c1`, the Potency result with MKL-2, with UISO, with WaGa, with C33A, in the test on CASKI and with Es-2 was “inactive” throughout. The Potency result with HeLa and with Hek293T was “inactive” each time.

Consider `CN(C/C=C/c1ccccc1)Cc1cccc2ccccc12`, for which the Potency result in the test on MKL-2, in the test with WaGa, with C33A, in the test with CAOV3, in the test with CASKI and in the test on Es-2 was “inactive” in each case. Also, the Potency result with HeLa is “inactive”.

As for `CCN(CC)CCOc1ccc(C(O)(Cc2ccc(Cl)cc2)c2ccc(C)cc2)cc1` (stereo unspecified), the Potency in the test with MKL-2 is 7.5 µM (active); in the test with WaGa, 18.8 µM (active). The Potency entry with HeLa is “inactive”.

As to `CC1=C(C(=O)OC(C)C)C(c2cccc([N+](=O)[O-])c2)C(C(=O)OC2CN(C(c3ccccc3)c3ccccc3)C2)=C(N)N1` (stereo unspecified), in the test on MKL-2, the Potency was 16.8 µM (active). The Potency entry with C33A, in the test with CAOV3, in the test on CASKI, with Es-2, in the test with HeLa and with Hek293T was “inactive” each time.

`CN(C)CC/C=C1\c2ccccc2Sc2ccc(Cl)cc21`: the Potency in the test with MKL-2 was 11.9 µM (active). Also, the Potency result with C33A, in the test on CAOV3, with CASKI, with Es-2, in the test on HeLa and in the test on Hek293T was “inactive” each time.

In the case of `N[C@H](Cc1c[nH]c2ccccc12)C(=O)O`, the Potency entry in the test with MKL-2, in the test with WaGa, in the test on C33A, in the test with CAOV3, with CASKI and in the test with Es-2 was “inactive” throughout. The Potency entry with HeLa and in the test on Hek293T was “inactive” throughout.

For `COc1ccc(CCN2CCC(Nc3nc4ccccc4n3Cc3ccc(F)cc3)CC2)cc1`, the Potency in the test with MKL-2 was 13.3 µM (active); in the test on WaGa, 21.1 µM (active); in the test with HeLa, 28.2 µM (active).

`C=C(CC)C(=O)c1ccc(OCC(=O)O)c(Cl)c1Cl`: the Potency in the test with MKL-2 is 15 µM (active); in the test on WaGa, 13.3 µM (active). Further, the Potency result with C33A, with CAOV3, in the test on CASKI, with Es-2 and with HeLa was “inactive” throughout.
